According to PubChem BioAssay (NCI):
The panel holds about 83,000 compounds, 20% with a hit somewhere; the sample as a whole holds those more often.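 Testing used 96-well plates and a 48-hour single-concentration exposure. Example: -40 means 40% of the starting cells died.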 Unmarked numbers belong to inactive results. Active and inactive are the calls of the source. How the source made its calls: active means growth percent below 10; inactive means the rest.

Legend:
Assay in all cases: NCI-60 one-dose screen, 48 h (100 = growth as untreated, 0 = no growth, -100 = all killed)
Settings in all cases: 10 µM unless noted
HT29 colon = tested on: HT29 colon
SNB-75 CNS = tested on: SNB-75 CNS
SNB-19 CNS = tested on: SNB-19 CNS
U251 CNS = tested on: U251 CNS
PC-3 prostate = tested on: PC-3 prostate
SK-MEL-5 melanoma = tested on: SK-MEL-5 melanoma
UACC-62 melanoma = tested on: UACC-62 melanoma
LOX IMVI melanoma = tested on: LOX IMVI melanoma
SK-MEL-28 melanoma = tested on: SK-MEL-28 melanoma
EKVX NSCLC = tested on: EKVX NSCLC
SN12C renal = tested on: SN12C renal
UO-31 renal = tested on: UO-31 renal
ACHN renal = tested on: ACHN renal
CAKI-1 renal = tested on: CAKI-1 renal
A498 renal = tested on: A498 renal
CCRF-CEM leukemia = tested on: CCRF-CEM leukemia
MOLT-4 leukemia = tested on: MOLT-4 leukemia
SR leukemia = tested on: SR leukemia
SK-MEL-2 melanoma = tested on: SK-MEL-2 melanoma
TK-10 renal = tested on: TK-10 renal

Row | SMILES | growth (HT29 colon) | growth (SNB-75 CNS) | growth (SNB-19 CNS) [%] | growth (U251 CNS) [%] | growth (PC-3 prostate) [%] | growth (SK-MEL-5 melanoma) [%] | growth (UACC-62 melanoma) | growth (LOX IMVI melanoma) | growth (SK-MEL-28 melanoma) | growth (EKVX NSCLC) | growth (SN12C renal) [%] | growth (UO-31 renal) | growth (ACHN renal) | growth (CAKI-1 renal) | growth (A498 renal) | growth (CCRF-CEM leukemia) | growth (MOLT-4 leukemia) | growth (SR leukemia) [%] | growth (SK-MEL-2 melanoma) | growth (TK-10 renal) [%]
1 | COc1cccc(-c2nn(-c3ccccc3)cc2-c2ccnc(N3CCN(C(=O)Nc4ccc(F)cc4)CC3)c2)c1 | 70% | 66.5% | 64.5 | 67.4 | 44.3 | 42.5 | 43.8% | 59% | 69.6% | 62.1% | 67.4 | 34.4% | 67.6% | 49.2% | 56.9% | 31.8% | 19.3% | 24.8 | – | –
2 | N#Cc1nc(-c2ccccc2)oc1S(=O)(=O)N1CCCCC1 | 2.86% (active) | 94.8% | 95.8 | 94.5 | 88.1 | 93.7 | 96.4% | -82.5% (active) | 85.1% | 76.1% | 62.5 | -82.2% (active) | -93.4% (active) | 17.4% | 89.9% | 4.27% (active) | 0.441% (active) | – | – | –
3 | CC(C)(O)c1cncc(-c2ccc3ncnc(N4CCc5cc(F)c(Cl)cc54)c3c2)c1 | 20.8% | -20% (active) | 25.2 | 42.6 | 18.7 | 13.4 | 5.48% (active) | 12.2% | 24.8% | -2.39% (active) | 18.6 | 6.25% (active) | 11.3% | 10.6% | -39.6% (active) | 22.2% | 0.627% (active) | 18 | -1.1% (active) | –
4 | COc1cc(-c2nc3ccc(-c4nnc(SCC(=O)Nc5ccc(C(=O)/C=C/c6ccc(Cl)cc6)cc5)o4)cc3[nH]2)cc(OC)c1OC | 102% | 85.3% | 93.4 | 77.6 | 95.1 | 91.4 | 84% | -31.6% (active) | 102% | – | 90.4 | 84% | 96.8% | 97.2% | 83.2% | 81.6% | 79.5% | 60.4 | 100% | 120
5 | COc1cc2nc(-c3ccc(Cl)cc3)cc(OCCCNCC3CCCO3)c2cc1OC (stereo not drawn) | 16.1% | 60.4% | 82.5 | 61.4 | 52.2 | 50.1 | -56.2% (active) | -47.8% (active) | 8.95% (active) | 67.1% | 47.3 | 57.3% | 46.6% | 17.3% | 47.9% | 49.1% | 40.6% | 19.5 | 124% | –
6 | N/C(=N\c1nc2c(Cl)cc(Cl)cc2s1)C(Cl)(Cl)Cl | 8.65% (active) | 7.23% (active) | 46.8 | 21 | 37.5 | 87 | 40.3% | 1.92% (active) | 54.9% | 13.4% | 77.9 | 45.8% | -32% (active) | 5.87% (active) | -44.4% (active) | 83.7% | 82.8% | 85.1 | 80.5% | –
7 | CN1C(=S)N(C)C2C1NN=C1SC(c3ccccc3)=CC(=O)N12 (stereo not drawn) | 103% | 115% | 98.9 | 95.1 | 87.5 | 64.3 | 78.3% | 92.2% | 102% | 80.9% | 96.2 | 88.3% | 96.8% | 90.8% | 103% | 91% | 89.8% | 65.4 | – | 97.7
8 | O=C(CSc1nnc(-c2ccc3nc(-c4ccc(Cl)cc4)[nH]c3c2)o1)Nc1ccc(C(=O)/C=C/c2ccc(Cl)cc2)cc1 | 100% | 90.9% | 99.5 | 82.2 | 87.7 | 93.7 | 83.2% | -24.2% (active) | 106% | – | 84.9 | 75.3% | – | 83.6% | 90.1% | 86.4% | 77.8% | 49.7 | 111% | 129
